Structures are written as SMILES. Several values for one entry are separate records, joined by “and”; a condition that tells them apart may be missing. Equal values may be shown once. Activity calls are given as the source filed them. Rule for the calls: active = hit-call score of the fitted dose curve at least 0.9, where 1 is the maximum; inactive = score below 0.9.

Read-out in the assay: Monokine induced gamma interferon (MIG), CXCL9 (gene 4283)
Description: BSK_SAg_MIG: BioMAP Diversity Plus: SAg Assay for Monokine induced gamma interferon (MIG) Biomarker Activity (AID 2283092). The following applies: primary human HUVEC with PBMC; actives raise or lower the signal. The protocol:
BSK_SAg is a cell-based, multiplexed-readout assay that uses umbilical vein endothelium and peripheral blood mononuclear cells, a human vascular primary cell co-culture, with measurements taken at 24 hours after chemical dosing in a 96-well plate.BSK_SAg_MIG is an assay component measured in the BSK_SAg assay. It measures MIG antibody related to regulation of gene expression using ELISA technology.Data from the assay component BSK_SAg_MIG was analyzed into 1 assay endpoint. This assay endpoint, BSK_SAg_MIG, was analyzed with bidirectional fitting relative to DMSO as the negative control and baseline of activity. Using a type of binding reporter, gain or loss-of-signal activity can be used to understand changes in the signaling as they relate to the gene CXCL9. Furthermore, this assay endpoint can be referred to as a primary readout, because this assay has produced multiple assay endpoints where this one serves a signaling function. To generalize the intended target to other relatable targets, this assay endpoint is annotated to the cytokine intended target family, where the subfamily is chemotactic factor.
The levels of cell surface (or secreted, indicated by the prefix "s") biomarker endpoints were measured by ELISA. Overt cytotoxicity to cells in confluent adherent cultures (all systems other than the BT system) was assessed by measuring total protein levels using sulforhodamine B (SRB) staining in parallel cultures at the time of biomarker measurements, indicated as SRB endpoints. For proliferation assays for adherent cell types, individual cell types are cultured at sub-confluence and relative cell numbers quantified by SRB staining at time points optimized for each system (48 h: 3C and CASM3C systems; 72 h: BT and HDF3CGF systems; 96 h: SAg system). SRB was performed by staining cells with 0.1% SRB after fixation with 10% TCA and reading wells at 560 nm.Viability and proliferation of PBMC (T cells) was quantified by Alamar Blue reduction for the SAg and BT systems. For PBMC viability (referred to as PBMC Cytotoxicity within the assay endpoint names), cells were plated (75,000/well in a 96-well plate) and then chemical samples added for 1 h before addition of activators, SEB and TSST-1 (20 ng/mL final concentration each). Cells were incubated for 90 h. Then, Alamar Blue (20 uL/well) (Invitrogen, Cat DAL1100) was added for 6 h, and the plates were read with a fluorescence microplate reader at 546/580 nm (excitation/emission). For PBMC proliferation, cells were plated and activated as above but incubated for only 16 h prior to addition of Alamar Blue. Plates were read after 6 h.
For the compound `NS(=O)(=O)C(F)(F)C(F)(F)C(F)(F)C(F)(F)C(F)(F)C(F)(F)C(F)(F)C(F)(F)F`, the AC50 (usually the midpoint of the concentration-response curve, whichever way the signal moves) is 34.6 µM (active) and 51.3 µM (active) and 56.3 µM (active). Regarding `O=C(O)C(F)(F)C(F)(F)C(F)(F)C(F)(F)C(F)(F)C(F)(F)C(F)(F)C(F)(F)F`, the result was inactive. On the same count and under the same terms, the entry for `CC(C)C(=O)OCC(C)(C)C(OC(=O)C(C)C)C(C)C` (stereo not given) is “inactive”; for `Nc1ccc(-c2ccc(N)cc2)cc1` it is “inactive”; for `C=CC(N)=O` it is “inactive”.

In the case of `O=NN(c1ccccc1)c1ccccc1`, the result was inactive. Same read-out and setting: then `CC1=C2C[C@H]3[C@@H](CC=C4C[C@@H](O)CC[C@@]43C)[C@@H]2CC[C@]12O[C@@H]1C[C@H](C)CN[C@H]1[C@H]2C`, with “inactive”; and `ClC1=C(Cl)[C@]2(Cl)[C@@H]3[C@@H](Cl)[C@H]4O[C@H]4[C@@H]3C1(Cl)C2(Cl)Cl`, with “inactive”. The same measure, in the same setting: then `O=S(=O)(O)C(F)(F)C(F)(F)C(F)(F)C(F)(F)F`, with “inactive”. Same read-out and setting: then `CCOCCOC(C)=O`, with “inactive”. With `Cc1cc(O)ccc1Cl`, the outcome was inactive. Same read-out and setting: the entry for `COS(=O)(=O)OC` is “inactive”.

With `ClC(Cl)=C(c1ccc(Cl)cc1)c1ccc(Cl)cc1`, the AC50 was 36 µM (active). With `CCC(C)(c1ccc(O)cc1)c1ccc(O)cc1`, the outcome was inactive. `CCOC(=O)C(O)(c1ccc(Cl)cc1)c1ccc(Cl)cc1`: the AC50 was 39.3 µM (active). With `O=C(O)C(F)(F)C(F)(F)C(F)(F)C(F)(F)C(F)(F)F`, the result was inactive. On the same count and under the same terms, the entry for `ClC1=C(Cl)[C@]2(Cl)[C@@H]3[C@H]4C[C@H]([C@@H]5O[C@H]45)[C@@H]3[C@@]1(Cl)C2(Cl)Cl` is “inactive”; for `CCC(C)(CC)c1cc(NC(=O)c2c(OC)cccc2OC)on1` it is “inactive”; for `O=C(N[C@H]1CN2CCC1CC2)c1cc2ccoc2cn1` it is “inactive”.

Turning to `O=S(=O)(O)C(F)(F)C(F)(F)C(F)(F)C(F)(F)C(F)(F)C(F)(F)F`, the result was inactive.

In the case of `Oc1ccc(C(c2ccc(O)cc2)(C(F)(F)F)C(F)(F)F)cc1`, the AC50 was 32.4 µM (active). For the compound `ClC1=C(Cl)[C@]2(Cl)[C@@H]3[C@@H]4C[C@@H]([C@H]5O[C@@H]45)[C@@H]3[C@@]1(Cl)C2(Cl)Cl`, the result was inactive. For `C=CC(=O)NCNC(=O)C=C`, the result was inactive.

As to `CCC(C)c1cc([N+](=O)[O-])cc([N+](=O)[O-])c1O` (stereo not given), the AC50 was 31.7 µM (active). On to `CCNc1nc(NC(C)C)nc(SC)n1`, for which the result was inactive. Regarding `Cc1ccccc1O`, the outcome was inactive. Still for that read-out and setting: the entry for `C1CC2OC2CC1C1CO1` (stereo not given) is “inactive”. Still for that read-out and setting: the entry for `c1ccc(-c2ccccc2)cc1` is “inactive”. `CCC(=O)O[C@H]1CC[C@H]2[C@@H]3CCC4=CC(=O)CC[C@]4(C)[C@H]3CC[C@]12C`: the AC50 was 35.7 µM (active). In the case of `CO/C=C(/C(=O)OC)c1ccccc1COc1cccc(C(F)(F)F)n1`, the AC50 was 26.5 µM (active). Same read-out and setting: then `CC(C)(c1ccccc1)c1ccc(O)cc1`, with 38.7 µM (active). In the case of `CN(C)c1nc(=O)n(C2CCCCC2)c(=O)n1C`, the outcome was inactive. On the same count and under the same terms, the entry for `COc1ccc(O)c(C(C)(C)C)c1` is “inactive”. Still for that read-out and setting: the entry for `Cc1ccccc1[N+](=O)[O-]` is “inactive”.

`CCSC(=O)N(CC)C1CCCCC1`: the result was inactive. Regarding `Clc1ccc(C(c2ccccc2Cl)C(Cl)(Cl)Cl)cc1` (stereo not given), the AC50 was 27.6 µM (active). In the case of `CN(C)CCO`, the outcome was inactive. Turning to `CCOP(=S)(OCC)SCSC(C)(C)C`, the result was inactive. As for `Oc1ccc(Cl)cc1Cl`, the result was inactive. As for `N#Cc1ccc(N(CC(N)=O)CC(F)(F)F)cc1C(F)(F)F`, the result was inactive.
